According to the supplement of paper PMC6555819:

Test system: FXR:RXRa (NR concentration 270 nM, RXRa partner concentration 90 nM)
Assay: PBM binding z-score (relative to random genomic background probes); higher = stronger binding; sequences stand for … in GC…GCGATTGACAGCGTAGAATGAAGG
In short: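 Antibodies against each partner of ligand-free nuclear receptor dimers (one per run) detected binding on custom Agilent 4×180K protein-binding microarrays after 1 h incubation. The double-stranded probes had 34-nt variable regions carrying direct-repeat seeds, single-nucleotide variants, half-site ablations and random human genomic background sequences. Binding z-scores, from regression-normalized fluorescence, use the random background probes as reference.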

| Sequence | PBM binding z-score |
| --- | --- |
| CTACCAAGGTGAACAAGGTCGTTGACTACTATTC | 1.83 |
| GCTAGCTGGTCAGTAAAAGGTCACACACCGGTCG | 3.2 |
| AGTCAAAGTTCACTAGGTAACGTCAGATTCAGCT | 4.66 |
| CTCGAAAGGTAGGTTGAGGTGAGTATACGGATAA | 0.719 |
| TCATATAGGTAAATGCGAGGTGAAAGTCCGATCT | 1.14 |
| TAGCCTAGGGCATTGGGCCAGTATAGTACGCATC | -0.339 |
| ATCTCTAGGTAAAGTTCAGTAAAAGATCGATAGA | 1.06 |
| CAGCCTAGGTCAGGGCTAGTATAGGAGGAACGTT | 1.42 |
| CAGACTAGGTCAGGGCCAGTATAGGAGGAACGTT | 1.14 |
| CCTCGGAGGACAGAAGGTCAGAGTTGTCCGCTTT | 1.19 |
| CTCGAAAGGTCGGTTGAGGTGAGTATCCGGATAA | 2.5 |
| ATCGAAAGGTCGAGGTGAGTATAGAGAAAGGGAA | 4.21 |
| AATACAGGGTCATCGTAGGCCAAAGTACGCACAG | 7.45 |
| CGTCCAAGCTCAATGCTAGGTCAGTGAAAGCATT | -0.232 |
| ATCTCTAGGTAAAGATAGTTCAGTGACTGCAAAT | 0.289 |
| TCTATTAGTTGAAGGGCAACCGGCGAGTCCGTTT | 0.888 |
| CTCGAAACGTCGGTTGAGGTGAGTATACGGATAA | 0.172 |
| ACTAGCAGGCCAAGGGACACTCAAGATTAGTCCG | -0.455 |
| TTACCAAGGTTAAGGTCGTTGATCCCTCTGTAGA | 4.22 |
| GCTGCTAGGTCAGGTTGGACAGCTAACGGGTACG | 1.1 |

| Sequence | PBM binding z-score |
| --- | --- |
| GCTATTCGTTGAAAGGGCAACCGAATGATTCTCG | 0.141 |
| CAAACTAGGTCAAAGGTCAATGTCGAGCCAACCA | 8.32 |
| ATATGTAGGTTATCGGGGCATTCAGTTTGCGCAT | 1.18 |
| TCTAGTTGGTCAAATGTCACACACTCGAAATGCG | 0.894 |
| CTACCAAGGTGAACAAGGTCGTTGGTTACTATTC | 1.39 |
| TCTTGTAGGTCAGCAGGTTAAGAAAGCTGGCCAA | 3.31 |
| CGAACTTGGTCAGAACAGGACAGTGAAGGATGAT | -0.314 |
| ACAGACAGGTGAGTGAAGGTAACTGAGCTGGACG | 0.439 |
| TCTATTAGTTGAAGGGCATCCGACGAGTCCGTTT | 0.895 |
| AGTCAAAGTTCATCTAGGTAAAGTAAGATATGCT | 7.01 |
| CCTTACGGGTCAAGGTTACAGCACGGGTGGTACG | 5.94 |
| CAAACTACGTCAAGGTCAAAGTCGGTTTGTGCCA | 4.66 |
| CCTCGGAGGACATCAGGAGGTCAGAGCTGCCAGA | 1.63 |
| AGAACGAGGGCAATGAGTTGGTAGCACGGGTGGC | 0.301 |
| AGTTAAAGTTCAGGACGAGGTAACGTAAAGCACG | 3.69 |
| ACAGACAGGTGAGTGCAGGTAACTCAGCTGGACG | 0.0345 |
| TCATATAGGTAAAAGGTGAAAGCCGGTGTGGTAA | 1.71 |
| GCTGCTTGGTCAGGTTGGTCAGCTAACGGGTACG | -0.11 |
| CCTTACGGGTCACTCCAGGTTAGAGCATCGGAGT | 4.5 |
| CCTACTGGGCCAAAAAGGACATTGATGCCGATAA | -0.363 |
